A selection: hits, their analogues and other compounds. The true share with any hit is near 0.54%.
Vc quorum ag: inducers of Vibrio cholerae quorum light production without autoinducers | V. cholerae BH1578 lux reporter, luminescence, 6 h | activation, % at 18.7 µM | actives 0.16% (n = 350,000) | AID 588436; in the data active = activation mostly above about 9.7%, no sharp cut-off; inconclusive = no clear call, values can overlap the other calls; inactive = mostly below about 3.7%
FadD28 binding: inhibitors of Mycobacterium tuberculosis FadD28 bisubstrate binding; FadD28 bisubstrate probe binding, fluorescence polarization; actives 0.22% (n = 360,000); inhibition, % at 12.5 µM; in the data active = inhibition above about 8.5%, passing the limit was not always enough; inconclusive = no clear call, values can overlap the other calls
BioA inh-1: inhibitors of Mycobacterium tuberculosis BioA enzyme; purified M. tuberculosis BioA enzyme, plate reader; inhibition, % at 9.99 µM; actives 0.096% (n = 360,000); AID 602481; in the data active = inhibition above about 40%; inconclusive = no clear call, values can overlap the other calls
TcdB inh: TcdB glycohydrolase inhibition; P18177; AID 652162; actives 0.24% (n = 350,000); TcdB glycohydrolase enzymatic assay, plate reader; inhibition, % at 9.99 µM; in the data active = inhibition above about 10%
BioA inh-2: blocks M. tuberculosis BioA aminotransferase | AID 651679 | max activity, % | purified BioA enzyme, plate reader, dose response | shares compounds with BioA inh-1 | 310 tested, under 10 active;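 also: top concentration of the dilution series was 10 µM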
Target sequence (P9WQ81 whole entry, looked up): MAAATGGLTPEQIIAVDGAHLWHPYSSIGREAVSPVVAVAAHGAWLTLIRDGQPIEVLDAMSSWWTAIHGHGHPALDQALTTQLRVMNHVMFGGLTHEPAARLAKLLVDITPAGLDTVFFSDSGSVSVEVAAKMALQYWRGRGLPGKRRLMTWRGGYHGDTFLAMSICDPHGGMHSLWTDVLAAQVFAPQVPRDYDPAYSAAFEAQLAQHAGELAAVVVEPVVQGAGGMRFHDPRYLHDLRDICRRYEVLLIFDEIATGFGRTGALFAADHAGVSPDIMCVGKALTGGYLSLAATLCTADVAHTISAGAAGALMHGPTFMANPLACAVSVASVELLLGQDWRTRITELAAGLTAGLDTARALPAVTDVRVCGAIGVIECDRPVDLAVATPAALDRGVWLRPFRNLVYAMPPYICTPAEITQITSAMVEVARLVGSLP
HepG2 cytotox: cytotoxicity in HepG2 cells | shares compounds with BioA inh-1 | plate reader | max activity, % | 310 tested, under 10 active
3T3 cytotox 5: kills NIH3T3 cells; shares compounds with BioA inh-1; NIH3T3 cytotoxicity, plate reader; activity change, negative = cytotoxicity, % at 26 µM; 310 tested, under 10 active; AID 651900
* hit, by the source's call; i = inactive; ? = inconclusive; . = no result shown; [ ] = dose if it differs, or a comment. Unless noted, no rule for the calls is given here.

SMILES	Vc quorum ag	FadD28 binding	BioA inh-1	TcdB inh	BioA inh-2	HepG2 cytotox	3T3 cytotox 5
O=C(c1ccncc1)N1CC[C@@H]2[C@H](CO)Nc3ccc(Br)cc3[C@@H]21	.	.	104.3*	.	-5.2	i	-5.0
CCOC(=O)c1ccc(N2C(=O)c3n[nH]c(C)c3C2c2ccc(OC)c(OC)c2)cc1 (configuration not stated)	-3.1	-5.3	100.8*	.	-8.3	-12.4	0.6
CN1CCCC1CCOC(C)(c1ccccc1)c1ccc(Cl)cc1 (configuration not stated)	-1.1	-7.3	48.5*	2.6	9.8	18.1	?
CC1Cc2nc(SCC(=O)N3CCOCC3)n(-c3ccccc3)c(=O)c2S1 (configuration not stated)	-0.4	0.1	63.0*	-0.6	-6.7	-8.5	-1.8
O=C(CSc1nc2c(c(=O)n1-c1ccccc1)SCC2)N1CCN(c2ccccc2)CC1	-0.2	0.0	47.4*	1.0	-2.2	-9.3	-5.0
Cn1ncc2cc3c(Nc4ccc(Cl)cc4)cccc3nc21	.	0.0	81.4*	0.4	-4.2	-9.1	-2.9
CCC(=O)N(C)C[C@@H]1Oc2ncc(C#CCC(C)C)cc2C(=O)N([C@@H](C)CO)C[C@H]1C	.	.	0.9	0.6	.	.	.
CN1CCCC1C(O)(c1ccccc1)c1ccccc1 (configuration not stated)	i	-0.3	-3.1	.	.	.	.
CSc1ccc(S(=O)(=O)N2CCC(C(=O)Nc3cccnc3)CC2)cc1	-0.3	-1.2	70.7*	-3.1	-6.4	-16.8	3.2
C[C@@H]1CCCCO[C@@H](CN(C)S(=O)(=O)c2ccc(Cl)cc2)[C@H](C)CN([C@@H](C)CO)C(=O)c2cc(NC(=O)Nc3ccccc3)ccc2O1	.	.	-1.6	0.6	.	.	.
Cc1c(OC(C)C(=O)NCc2ccccn2)ccc2c3c(c(=O)oc12)CCC3 (configuration not stated)	-0.1	-3.0	43.1*	-0.4	-8.0	-5.1	-2.8
C[C@H]1CN([C@@H](C)CO)C(=O)c2cc(Br)cnc2O[C@@H]1CN(C)C(=O)Nc1ccc(F)cc1	.	.	0.4	.	.	.	.
CC(C)NC(=O)N(C)C[C@@H]1Oc2ccc(NS(=O)(=O)c3ccc(Cl)cc3)cc2CC(=O)N([C@H](C)CO)C[C@@H]1C	.	.	-2.5	0.4	.	.	.
Cc1nc2c(C(=O)N3CCN(c4ccccn4)CC3)cnn2c(C)c1Cc1cccc(Cl)c1	i	-1.9	40.2*	.	-6.5	11.1	5.1
CCC(=O)Nc1ccc2c(c1)C(=O)N(C)C[C@@H](OC)[C@H](C)CN(Cc1cccc(F)c1)[C@H](C)CO2	.	.	1.1	0.4	.	.	.
CCOc1ccc(C2=Nn3c(nnc3-c3ccc(OC)cc3)SC2)cc1	-7.1	-4.5	-2.2	.	.	.	.
CC(C)(C)[S@@](=O)N1Cc2cc(C(=O)NCc3ccccc3F)nc(-c3cccc(-c4cccnc4)c3)c2[C@H]1CCO	.	.	7.8	0.8	.	.	.
O=C(Nc1cccnc1)C1CCN(S(=O)(=O)c2ccc(Cl)cc2)CC1	i	-0.7	85.5*	0.6	-8.7	-13.3	-2.2
CCSc1nc2c([nH]1)c(=O)n(C)c(=S)n2C	-0.8	-2.0	-1.6	2.3	.	.	.
COc1cc(/C=N/NC(=O)c2nnn(-c3nonc3N)c2C(C)C)ccc1OCc1ccccc1	-2.0	-1.5	-0.5	0.4	.	.	.
C[C@@H]1CN([C@@H](C)CO)C(=O)c2cccc(NS(=O)(=O)c3ccccc3)c2O[C@@H]1CN(C)S(=O)(=O)c1cccs1	.	.	.	0.5	.	.	.
C[C@H]1CCCCO[C@@H](CN(C)Cc2ccc(C(F)(F)F)cc2)[C@@H](C)CN([C@@H](C)CO)C(=O)c2cc(NC(=O)CCCN(C)C)ccc2O1	.	.	20.8	0.4	.	.	.
O=C(CN1C(=O)/C(=C/c2cccc(Br)c2)SC1=S)Nc1cccnc1	i	-0.3	87.9*	-0.5	4.6	4.0	0.0
Cc1ccc(S(=O)(=O)N(C)C[C@@H]2Oc3ccc(NC(=O)Nc4ccc5c(c4)OCO5)cc3CC(=O)N([C@H](C)CO)C[C@@H]2C)cc1	.	.	.	-4.2	.	.	.
CO[C@@H]1CN(C)C(=O)c2ccc(NC(=O)CN(C)C)cc2OC[C@@H](C)N(C(=O)C2CCOCC2)C[C@H]1C	.	.	-4.8	-2.1	.	.	.
SMILES	Vc quorum ag	FadD28 binding	BioA inh-1	TcdB inh	BioA inh-2	HepG2 cytotox	3T3 cytotox 5
O=C(C[C@@H]1C[C@@H]2c3cc(NC(=O)c4cccnc4)ccc3O[C@@H]2[C@@H](CO)O1)NCc1cccc(F)c1	.	.	50.6*	-0.6	-8.0	i	1.3[23.5 µM]
O=C(c1ccncc1)N1CC[C@H]2[C@H](CO)Nc3ccc(Br)cc3[C@H]21	.	.	58.7*	.	11.9	i	-6.8[23.5 µM]
CCCNC(=O)N[C@H]1CC[C@H](CCn2cc(C3CC3)nn2)O[C@@H]1CO	.	.	3.4	-0.3	.	.	.
CC(C)NC(=O)Nc1ccc2c(c1)CC(=O)N([C@H](C)CO)C[C@@H](C)[C@@H](CN(C)C(=O)Nc1cccc3ccccc13)O2	.	.	-0.2	0.7	.	.	.
C[C@H](CO)N1C[C@H](C)[C@H](CN(C)Cc2cccnc2)Oc2cc(C#CC3CCCCC3)ccc2S1(=O)=O	.	.	0.3	-0.8	.	.	.
O=C(CSc1nc2c(c(=O)n1-c1ccccc1)SCC2)N1CCOCC1	i	-2.4	87.6*	1.6	4.6	15.6	2.0
O=C(C[C@@H]1CC[C@@H](NC(=O)c2cccnc2)[C@H](CO)O1)NCc1ccncn1	.	.	-1.1	.	.	.	.
COc1cc2cnc(-c3cccnc3)cc2cc1OC	-0.9	-0.8	46.4*	2.6	-6.5	-10.7	-0.5
Cc1noc(C)c1NC(=O)Nc1ccc2c(c1)CC(=O)N([C@@H](C)CO)C[C@@H](C)[C@H](CN(C)Cc1ccccc1)O2	.	.	-2.3	-6.8	.	.	.
O=C(CSc1nncs1)N1c2ccccc2Sc2ccccc21	-1.5	-13.8	43.6*	.	-2.0	-11.7	-2.7
C/C=C/c1ccc2c(c1)O[C@@H](CN(C)C(=O)Nc1ccc(F)cc1)[C@@H](C)CN([C@@H](C)CO)S2(=O)=O	.	.	54.6*	-0.5	-4.8	i	-13.9
CCOc1ccc(N2CC(C(=O)Nc3nnc(Cc4ccc(OC)c(OC)c4)s3)CC2=O)cc1 (configuration not stated)	-0.5	-0.9	-0.1	0.9	.	.	.
O=C(NCc1ccc(Cl)cc1)C1CCN(S(=O)(=O)c2cccnc2)CC1	i	-4.8	-0.3	-7.4	.	.	.
COc1ccc(C(C)NC(=O)Nc2ccc(C(C)=O)cc2)cc1OC (configuration not stated)	i	-0.8	43.0*	2.2	-4.3	7.5	5.0
CC(C)(C)[S@](=O)N1Cc2cc(C(=O)NCc3ccccc3F)nc(-c3cccc(-c4cccnc4)c3)c2[C@@H]1CCO	.	.	42.4*	0.6	-6.9	i	-5.4[23.5 µM]
CCOc1ccc(-n2c(SCC(N)=O)nc3c(c2=O)SCC3)cc1	i	-2.0	40.8*	.	-7.1	9.0	6.7
Cc1nn(CCC(=O)O)c2nc(-c3cccnc3)cc(C(F)(F)F)c12	-0.3	-1.4	47.7*	.	7.1	10.4	-0.5
COCC(=O)Nc1ccc2c(c1)[C@@H]1C[C@H](CC(=O)NCc3cccnc3)O[C@@H](CO)[C@@H]1O2	.	.	3.1	0.0	.	.	.
O=C(C[C@H]1CC[C@H]2[C@@H](COC[C@@H](O)CN2C(=O)Nc2cc(Cl)cc(Cl)c2)O1)NCC1CCCCC1	.	.	-0.4	-0.6	.	.	.
O=S(=O)(c1ccc(NC(=S)N/N=C/c2ccc(O)c(O)c2)cc1)N1CCOCC1	-0.8	0.4	-1.4	5.0	.	.	.
